In PubChem BioAssay AID1159580 (chemical genetic matrix, 2015):
The whole screen tested about 5,500 compounds, of which about 2,000 (36%) were called active. About 18% were inconclusive and are not listed. Rule as the data show it: active = normalized growth mostly below about 0.91 (no sharp cut-off); inconclusive = no clear call, values can overlap the other calls; inactive = mostly above about 0.92. The list shows a part of the results.

Assay: chemical genetic growth profiling, strain panel (AID 1159580);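 also: tested at 20 µM; growth read once vehicle control cultures reached saturation at 30 °C; 1 = growth at the plate median or of vehicle wells; lower values mean less growth of the strain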
Conditions: growth OD

Measured: normalized growth

C[n+]1c2cc(N)ccc2cc2ccc(N)cc21
active: S. cerevisiae deletion strains, locus YKL160W, strain elf1, hits give low values 0.586 | S. cerevisiae deletion strains, locus YKL190W, strain CNB1, hits give low values 0.85 | S. cerevisiae deletion strains, locus YKR001C, strain vps1, hits give low values 0.844 | S. cerevisiae deletion strains, locus YKR026C, strain gcn3, hits give low values 0.696 | S. cerevisiae deletion strains, locus YKR091W, strain srl3, hits give low values 0.784 | S. cerevisiae deletion strains, locus YLL001W, strain dnm1, hits give low values 0.456 | S. cerevisiae deletion strains, locus YLL026W, hits give low values 0.471 | S. cerevisiae deletion strains, locus YLL041C, strain sdh2, hits give low values 0.652 | S. cerevisiae deletion strains, locus YLR027C, strain aat2, hits give low values 0.446 | S. cerevisiae deletion strains, locus YLR058C, strain SHM2, hits give low values 0.743 | S. cerevisiae deletion strains, locus YLR102C, strain apc9, hits give low values 0.924 | S. cerevisiae deletion strains, locus YLR221C, strain rsa3, hits give low values 0.468 | S. cerevisiae deletion strains, locus YLR258W, strain gsy2, hits give low values 0.524 | S. cerevisiae deletion strains, locus YLR262C, strain YPT6 (second series), hits give low values 0.718 | S. cerevisiae deletion strains, locus YLR268W, strain sec22, hits give low values 0.776 | S. cerevisiae deletion strains, locus YLR320W, strain mms22, hits give low values 0.191 | S. cerevisiae deletion strains, locus YLR330W, strain CHS5, hits give low values 0.863 | S. cerevisiae deletion strains, locus YLR342W, strain FKS1, hits give low values 0.752 | S. cerevisiae deletion strains, locus YLR357W, strain rsc2, hits give low values 0.669 | S. cerevisiae deletion strains, locus YLR370C, strain arc18, hits give low values 0.506 | S. cerevisiae deletion strains, locus YLR371W, strain rom2, hits give low values 0.908 | S. cerevisiae deletion strains, locus YLR384C, strain iki3, hits give low values 0.682 | S. cerevisiae deletion strains, locus YLR418C, strain cdc73, hits give low values 0.727 | S. cerevisiae deletion strains, locus YML016C, strain PPZ1, hits give low values 0.806 | S. cerevisiae deletion strains, locus YML032C, strain rad52, hits give low values 0.195 | S. cerevisiae deletion strains, locus YML120C, strain ndi1, hits give low values 0.409 | S. cerevisiae deletion strains, locus YML124C, strain tub3, hits give low values 0.928 | S. cerevisiae deletion strains, locus YMR058W, strain fet3, hits give low values 0.531 | S. cerevisiae deletion strains, locus YMR078C, strain ctf18, hits give low values 0.783 | S. cerevisiae deletion strains, locus YMR125W, strain sto1, hits give low values 0.703 | S. cerevisiae deletion strains, locus YMR129W, hits give low values 0.648 | S. cerevisiae deletion strains, locus YMR205C, strain PFK2, hits give low values 0.439 | S. cerevisiae deletion strains, locus YMR223W, strain ubp8, hits give low values 0.717 | S. cerevisiae deletion strains, locus YMR263W, strain SAP30, hits give low values 0.626 | S. cerevisiae deletion strains, locus YNL067W, strain RPL9B, hits give low values 0.698 | S. cerevisiae deletion strains, locus YNL071W, strain lat1, hits give low values 0.28 | S. cerevisiae deletion strains, locus YNL128W, strain TEP1, hits give low values 0.613 | S. cerevisiae deletion strains, locus YNL153C, strain GIM3, hits give low values 0.744 | S. cerevisiae deletion strains, locus YNL209W, strain ssb2, hits give low values 0.554 | S. cerevisiae deletion strains, locus YNL233W, strain BNI4, hits give low values 0.725 | S. cerevisiae deletion strains, locus YNL248C, strain rpa49, hits give low values 0.167 | S. cerevisiae deletion strains, locus YNL250W, strain rad50, hits give low values 0.817 | S. cerevisiae deletion strains, locus YNL271C, strain bni1, hits give low values 0.911 | S. cerevisiae deletion strains, locus YNL298W, strain CLA4, hits give low values 0.896 | S. cerevisiae deletion strains, locus YNL307C, strain MCK1, hits give low values 0.66 | S. cerevisiae deletion strains, locus YNL322C, strain KRE1 (second series), hits give low values 0.218 | S. cerevisiae deletion strains, locus YNL322C, strain KRE1, hits give low values 0.836 | S. cerevisiae deletion strains, locus YNR049C, strain mso1, hits give low values 0.677 | S. cerevisiae deletion strains, locus YNR052C, strain pop2, hits give low values 0.801 | S. cerevisiae deletion strains, locus YOL006C, strain TOP1, hits give low values 0.349 | S. cerevisiae deletion strains, locus YOL147C, strain pex11, hits give low values 0.882 | S. cerevisiae deletion strains, locus YOR001W, strain rrp6, hits give low values 0.442 | S. cerevisiae deletion strains, locus YOR061W, strain CKA2, hits give low values 0.865 | S. cerevisiae deletion strains, locus YOR069W, strain VPS5, hits give low values 0.915 | S. cerevisiae deletion strains, locus YOR070C, strain gyp1, hits give low values 0.557 | S. cerevisiae deletion strains, locus YOR080W, strain dia2, hits give low values 0.409 | S. cerevisiae deletion strains, locus YOR083W, strain WHI5, hits give low values 0.452 | S. cerevisiae deletion strains, locus YOR106W, strain vam3, hits give low values 0.38 | S. cerevisiae deletion strains, locus YOR136W, strain idh2, hits give low values 0.91 | S. cerevisiae deletion strains, locus YOR144C, strain elg1, hits give low values 0.858 | S. cerevisiae deletion strains, locus YOR184W, strain ser1, hits give low values 0.664 | S. cerevisiae deletion strains, locus YOR231W, strain MKK1, hits give low values 0.822 | S. cerevisiae deletion strains, locus YOR265W, strain rbl2, hits give low values 0.599 | S. cerevisiae deletion strains, locus YOR270C, strain vph1, hits give low values 0.353 | S. cerevisiae deletion strains, locus YOR290C, strain snf2, hits give low values 0.447 | S. cerevisiae deletion strains, locus YPL051W, strain arl3, hits give low values 0.597 | S. cerevisiae deletion strains, locus YPL055C, strain LGE1, hits give low values 0.678 | S. cerevisiae deletion strains, locus YPL078C, strain atp4, hits give low values 0.465 | S. cerevisiae deletion strains, locus YPL106C, strain sse1, hits give low values 0.695 | S. cerevisiae deletion strains, locus YPL240C, strain hsp82, hits give low values 0.685 | S. cerevisiae deletion strains, locus YPL241C, strain CIN2, hits give low values 0.88 | S. cerevisiae deletion strains, locus YPR119W, strain clb2, hits give low values 0.92 | S. cerevisiae deletion strains, locus YPR163C, strain tif3, hits give low values 0.883 | S. cerevisiae deletion strains, locus YPR167C, strain met16, hits give low values 0.865 | S. cerevisiae deletion strains, strain wtn01, hits give low values 0.793 | S. cerevisiae strains, strain wild type, hits give low values 0.831
inactive: S. cerevisiae deletion strains, locus YKL009W, strain mrt4, hits give low values 0.933 | S. cerevisiae deletion strains, locus YKL068W, hits give low values 0.956 | S. cerevisiae deletion strains, locus YKL085W, strain MDH1 (second series), hits give low values 0.963 | S. cerevisiae deletion strains, locus YKL085W, strain MDH1, hits give low values 0.963 | S. cerevisiae deletion strains, locus YLR039C, strain RIC1, hits give low values 0.906 | S. cerevisiae deletion strains, locus YLR113W, strain HOG1, hits give low values 0.862 | S. cerevisiae deletion strains, locus YLR262C, strain YPT6, hits give low values 0.902 | S. cerevisiae deletion strains, locus YLR342W, strain FKS1 (second series), hits give low values 0.802 | S. cerevisiae deletion strains, locus YMR231W, strain pep5, hits give low values 0.945 | S. cerevisiae deletion strains, locus YMR307W, strain GAS1, hits give low values 0.874 | S. cerevisiae deletion strains, locus YNL183C, strain NPR1, hits give low values 0.87 | S. cerevisiae deletion strains, locus YOL012C, strain htz1 0.393 | S. cerevisiae deletion strains, locus YOR316C, strain cot1, hits give low values 0.926 | S. cerevisiae deletion strains, locus YPL256C, strain CLN2, hits give low values 0.903 | S. cerevisiae deletion strains, locus YPR141C, strain kar3, hits give low values 0.93
